Only some compounds are listed: those with a hit (about 2.4% of all), similar ones and a draw of the others.
D2 ag-1 = HTS Assay for Allosteric Agonists of the Human D2 Dopamine Receptor: Primary Screen for Agonists | hit rate 0.53% among 340,000 | AID 485358, 2010 | activation, % at 2 µM | HEK293 T-REx D2 cells, calcium flux agonist mode;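 active = activation over 3 SD above normal in the single-dose calcium agonist read, cut at about 30% in these data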
Target sequence (P14416 whole entry, looked up): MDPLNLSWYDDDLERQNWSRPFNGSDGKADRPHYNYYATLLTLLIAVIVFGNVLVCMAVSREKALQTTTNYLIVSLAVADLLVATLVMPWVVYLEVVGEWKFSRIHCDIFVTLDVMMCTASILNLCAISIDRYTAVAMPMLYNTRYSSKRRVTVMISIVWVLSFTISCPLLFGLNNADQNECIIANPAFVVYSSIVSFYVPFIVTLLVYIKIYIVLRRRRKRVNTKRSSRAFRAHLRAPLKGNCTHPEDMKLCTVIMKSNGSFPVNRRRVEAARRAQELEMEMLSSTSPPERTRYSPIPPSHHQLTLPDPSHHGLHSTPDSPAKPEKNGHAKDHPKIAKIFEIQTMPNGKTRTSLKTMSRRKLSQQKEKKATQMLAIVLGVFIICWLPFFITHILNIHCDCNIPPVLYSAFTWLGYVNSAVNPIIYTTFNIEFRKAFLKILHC
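HEK293 Trex D2 cells, tetracycline-induced, o/n 30 C 5% CO2; no-wash Ca dye, RT 30–90 min; 10-cycle baseline, 23 nl cpd added, kinetic Ca read 180 s; agonist hits = positive Ca response.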
D2 PAM-1 = Beta-Arrestin HTS for Positive Allosteric Modulators of the Human D2 Dopamine Receptor: Potentiators. potentiation, % (concentration not given with the values). DiscoveRx D2 beta-arrestin cells, luminescence, 90 min; 100% = 57 uM dopamine signal. D(2) dopamine receptor (Homo sapiens), P14416. hit rate 0.23% among 360,000; in the data active = potentiation above about 50%; inconclusive = mostly about 30% to 49%
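PathHunter beta-arrestin assay in DiscoveRx D2 cells. Compounds were added with an EC20 of dopamine (50 nM final) for 90 min at 37 deg C. Luminescence was read 1 h after detection reagent, with 57 uM dopamine as the EC100 control.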
D2 PAM-2 = HTS Assay for Positive Allosteric Modulators of the Human D2 Dopamine Receptor: Primary Screen for Potentiators; D(2) dopamine receptor (Homo sapiens), P14416; AID 485347, 2010; hit rate 0.34% among 340,000; HEK293 T-REx D2, calcium flux, EC20 dopamine potentiation; potentiation, % at 10 µM;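 active = potentiation over 3 SD above the plate norm, cut at about 30% in these data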
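Tetracycline-induced HEK293 T-REx cells force-coupled to calcium signalling expressed D2; compounds were pin-added after a 10 s baseline, read kinetically 180 s, then an EC20 dopamine challenge followed with a further 180 s calcium read.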
D2 antagonist = HTS Assay for Allosteric Antagonists of the Human D2 Dopamine Receptor: Primary Screen for Antagonists; AID 485344, 2010; HEK293 TREx D2 cells, calcium flux, dopamine EC80; inhibition, % at 10 µM; hit rate 2% among 340,000; in the data active = inhibition above about 30%; inactive = below that, where a call was filed
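Calcium mobilization kinetics were recorded at 1 s intervals in tetracycline-induced HEK293 T-REx D2 cells, first for 180 s after compound addition and then 180 s after EC80 dopamine.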
D2 ag-2 = Beta-Arrestin HTS for Positive Allosteric Modulators of the Human D2 Dopamine Receptor: Agonists; D(2) dopamine receptor (Homo sapiens), P14416; DiscoveRx PathHunter D2 beta-arrestin, luminescence, 90 min; 100% = 57 uM dopamine signal; activation, % (concentration not given with the values); hit rate 0.084% among 360,000; AID 624465, 2012; in the data active = activation above about 40%; inconclusive = between about 15% and that limit
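Agonist mode: compounds alone added to overnight-plated D2 PathHunter cells for 90 min at 37 C, with 57 uM final dopamine (EC100) defining full response. Beta-arrestin recruitment detected by chemiluminescent reagent, read after 1 h at ambient temperature.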
D3 arrestin ag = qHTS of D3 Dopamine Receptor Agonist: D3 Dopamine Receptor B-arrestin Agonist Confirmatory Assay | hit rate 4% among 2,300 | DiscoveRx D3 beta-arrestin cells, luminescence, 90 min | Potency, µM (top dose mostly 76.9 µM), actives largely listed as activators | shares compounds with D2 ag-1; note: nearly all actives have a fitted effect of over 70% in size
D2 ag-3 = qHTS of D3 Dopamine Receptor Agonist: D2 Dopamine Receptor B-arrestin Agonist Counterscreen. shares compounds with D2 ag-1. DiscoveRx PathHunter D2 beta-arrestin, luminescence, 90 min; response scale: percent relative to full dopamine signal. Potency, µM (doses to about 76.9 µM), hits mostly activators. hit rate 5.9% among 2,300; note: nearly all actives have a fitted effect of over 70% in size
Numbers stand for hits; n = inactive; u = inconclusive; x = not tested or not shown; ! = not confirmed by another sample. Unless noted, calls come from the whole dose curve; as a rule, active = well fitted activation curve with a large enough effect; inconclusive = small, poorly fitted or top-dose-only effect; inactive = flat fitted curve, though single readings scatter.

SMILES | D2 ag-1 | D2 PAM-1 | D2 PAM-2 | D2 antagonist | D2 ag-2 | D3 arrestin ag | D2 ag-3
CCCc1cc(=O)[nH]c(SCC(=O)N2c3ccccc3CC2C)n1 (centres undefined) | x | n | x | x | n | x | x
O=C(O)[C@@H]1[C@H]2C[C@H]3c4[nH]c5ccccc5c4CCN3C[C@@H]2CC[C@@H]1O | 41 | n | n | 68 | n | n | u
CCN(C(=O)CSc1nnc(-c2ccc(C)cc2)n1N)c1c(N)n(Cc2ccccc2)c(=O)[nH]c1=O | n | n | n | n | n | n | n
CCc1ccc(NC(=O)C(=O)NCCN2CCN(C(=O)c3ccco3)CC2)cc1 | 67 | n | n | n | u | 5µM | u
COc1cc(NC(=O)c2cnn3c(C(F)F)cc(C4CC4)nc23)c(OC)cc1Cl | n | n | n | n | n | x | x
CC(=O)Nc1cc(C(=O)NCc2ccc(C)cc2)ccc1Sc1ccc(C)cc1 | n | x | n | x | x | x | x
C=CCN(CC=C)CCOc1ccccc1 | 53 | n | n | n | n | n | n
O=C1CCCN1CCC(=O)N1CCCC(CO)(Cc2ccccc2)C1 (centres undefined) | n | n | n | n | n | x | x
Cc1ccc(C(=O)CCC(=O)OCC(=O)NNC(=O)c2ccc([N+](=O)[O-])cc2)cc1 | x | n | x | x | n | n | n
Cc1ccc2c(c1)[nH]c1c(=O)n(Cc3ccco3)cnc12 | 33 | n | n | n | n | n | n
COc1ccc(C(=O)NCc2ccc3c(c2)CCN3C(=O)c2ccncc2)cc1 | n | x | n | x | x | x | x
COc1cccc(CNC(=O)COC(=O)c2ccc(Cl)s2)c1 | x | n | x | x | n | x | x
O=C(COC(=O)c1ccc(CNS(=O)(=O)c2ccc(F)c(Cl)c2)cc1)NCC1CCCCC1 | 69 | n | n | n | n | n | n
O=C(/C=C/c1ccccc1[N+](=O)[O-])NNC(=O)c1ccncc1 | n | n | n | n | n | n | n
O=C1CCCN2N=C(SCC(=O)N3N=C(c4ccc(Br)cc4)CC3c3ccc(F)cc3)SC2=N1 (centres undefined) | n | n | n | n | n | x | x
COc1ccc(NC(=O)CSCC(=O)NC2(C)CCS(=O)(=O)C2)cc1 (centres undefined) | n | n | n | n | n | x | x
Clc1cccc(CNc2cc(-c3ccccc3)nc3nncn23)c1 | n | x | n | x | x | x | x
Cc1sc(NC(=O)c2ccco2)c(CN2CCN(c3ccccc3)CC2)c1C | 41 | n | n | n | n | n | n
N#CC(C(=O)OCc1ccccc1)c1nc2ccccc2nc1N1CCOCC1 (centres undefined) | n | n | n | n | n | n | n
COc1ccc(C(=O)O/N=C(\N)c2ccc(Cl)cc2)cc1 | n | n | n | n | u | x | x
CN(C)CCNc1oc(-c2ccccc2Cl)nc1S(=O)(=O)c1ccccc1 | n | n | n | n | n | x | x
O=C(Nc1ccccc1F)c1ccc(CN2CCN(c3ccccc3)CC2)cc1 | 85 | n | n | 81 | u | n | 18µM
NC(=O)c1ccc(NC(=O)CN2CCOCC2)cc1 | n | n | n | n | n | x | x
COc1ccc(NC(=O)CN(C)C(=O)c2csc3c2CCCC3)cc1 | n | n | n | n | n | x | x
COc1ccc(NC(=O)C(=O)c2cc(C)n(-c3ccc(C)cc3)c2C)cc1Cl | n | x | n | x | x | x | x
SMILES | D2 ag-1 | D2 PAM-1 | D2 PAM-2 | D2 antagonist | D2 ag-2 | D3 arrestin ag | D2 ag-3
Cc1ccc(CSc2nc3ccc(NC(=O)C(C)C)cc3s2)cc1 | x | x | n | x | x | x | x
Clc1ccccc1CN1CCN(c2ncccn2)CC1 | 80 | 59 | n | 76 | 70 | n | 20µM
Cc1ccc(C(=O)CCC(=O)NNC(=O)c2ccccc2O)cc1 | n | n | n | n | n | n | n
CC1(C)Cc2c(sc3nc[nH]c(=O)c23)CO1 | n | n | n | n | n | x | x
Cc1ccc(C(C)C)c(OCCN(C)C)c1 | n | n | n | n | n | x | x
CC(=O)NCCC(=O)Nc1cc(S(=O)(=O)N2CCCCC2)ccc1N1CCCCC1 | n | n | n | n | n | n | n
COc1ccc(C2c3c(-c4ccccc4)n[nH]c3C(=O)N2c2ccc(C(=O)O)cc2)cc1 (centres undefined) | n | n | n | 39 | n | n | n
Cc1cc(OCC(=O)Nc2ncn[nH]2)ccc1Cl | n | n | n | n | n | n | n
COc1ccc(OCCCC(=O)NNC(=O)CCN2CCN(c3ccccc3)CC2)cc1 | 83 | n | n | 71 | n | n | n
O=C(NCCN1CCN(c2ccccc2)CC1)C1CCN(S(=O)(=O)N2CCOCC2)CC1 | 84 | n | n | 61 | u | u | u
COc1ccccc1N1CCN(C(=O)c2cc3c(s2)CCCCC3)CC1 | x | n | x | x | n | x | x
O=C(NCCN1CCN(c2ccccc2)CC1)Nc1ccccc1Cl | 64 | n | n | 35 | n | u | n
O=C(O)CCC(=O)N1CCN(Cc2ccc3c(c2)OCO3)CC1 | n | n | n | n | n | x | x
COc1cc(-c2n[nH]c(=S)n2/N=C/c2cccn2C)cc(OC)c1OC | n | n | n | n | n | n | n
COc1ccc(-c2[nH]ncc2C(=O)NCc2cccc(Cl)c2)cc1 | n | x | x | x | x | x | x
CC(=O)Nc1ccc(OCC(O)CN2CCN(c3ccc(F)cc3)CC2)cc1 (centres undefined) | 69 | n | n | 45 | n | n | n
Cn1c(C(=O)O)c(CC(=O)NCC2COc3ccccc3O2)c2ccccc21 (centres undefined) | n | n | n | 42 | n | n | u
COc1ccc(CCNS(=O)(=O)c2cc3c4c(c2)C(C)C(=O)N4CCC3)cc1OC (centres undefined) | n | n | n | n | n | x | x
O=C(NCc1ccncc1)C1CCN(S(=O)(=O)c2ccc(Cl)c(C(F)(F)F)c2)CC1 | n | n | n | n | n | x | x
c1cc2c(cc1Cn1cnnn1)OCO2 | n | n | n | n | n | x | x
Cc1c(C)n(C)c2ccc(C(=O)NCCCN3CCN(c4ccc(F)cc4)CC3)cc12 | n | n | n | n | n | x | x
COc1cc(NC(=O)Cn2c(=O)oc3cc(S(=O)(=O)N4CCCCCC4)ccc32)cc(OC)c1 | n | x | n | x | x | x | x
Cc1nc2c(C#N)c(C)[nH]n2c(=O)c1Cc1ccccc1 | n | n | n | n | n | x | x
CC(=O)CC(C)(C)Nc1nc2ccc([N+](=O)[O-])cc2o1 | n | n | n | 38.6 | n | n | n
